# Shown are actives, neighbours in structure and some others; about 19% of the full set was active somewhere.
# AMA1-RON2 inh: qHTS for Inhibitors of AMA1-RON; Towards Development of Antimalarial Drug Lead: Primary Screen | AlphaScreen AMA1-biotinylated RON2 peptide binding | actives 0.2% (n = 360,000) | AID 720542, 2013 | Potency, µM (top dose mostly 58.2 µM), usual class: inhibitors; also: nearly all actives have a fitted effect of over 45% in size
#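 AMA1 (3D7) with his tag at 25 nM final met compounds first, then biotinylated RON2 peptide at 25 nM; detection used donor plus acceptor beads, 10 µg/mL apiece, read by AlphaScreen after 30 min at room temperature.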
# Shiga toxin inh: A qHTS for Small Molecule Inhibitors of Shiga Toxin; Vero cells, Shiga toxin protein synthesis inhibition reporter; actives 9.2% (n = 290,000); inhibition, % at 38.7 µM; AID 2315, 2010; in the data active = inhibition mostly above about 28%, no sharp cut-off; inactive = mostly below about 43%
# Pf growth 48h: Primary qHTS for delayed death inhibitors of the malarial parasite plastid, 48 hour incubation; P. falciparum luciferase growth in erythrocytes, 48 h; Potency, µM (titrated, usually from 28.7 µM), usual class: inhibitors; actives 5.9% (n = 310,000); AID 504832, 2011
#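 Growth was read as firefly luciferase luminescence after a 48 h, 37 C, 5% CO2 exposure of compounds to reporter-bearing P. falciparum cultures (0.1% parasitemia, 2% hematocrit final) in Albumax-supplemented RPMI 1640.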
# SARS PLP yeast: qHTS of Yeast-based Assay for SARS-CoV PLP | S. cerevisiae expressing SARS-CoV PLpro, growth rescue | Potency, µM (titrated, usually from 32.9 µM), most hits filed as activators | actives 0.19% (n = 330,000) | AID 485353, 2010; calls by dose curve; also: nearly all actives have a fitted effect of over 55% in size
# Pf growth 96h: Primary qHTS for delayed death inhibitors of the malarial parasite plastid, 96 hour incubation; P. falciparum luciferase reporter growth, 96 h; Potency, µM (highest dose often 28.7 µM), hits mostly inhibitors; actives 6.9% (n = 320,000); AID 504834, 2011
#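 Erythrocytes infected with luciferase-expressing P. falciparum were dispensed at 2% hematocrit and 0.05% parasitemia (final), then incubated with compounds 96 hours at 37 C in 5% CO2. Luminescence after detection reagent addition reported growth.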
# CHX counter: Cycloheximide Counterscreen for Small Molecule Inhibitors of Shiga Toxin; cell reporter, cycloheximide protein synthesis inhibition counterscreen; AID 2314, 2010; actives 12% (n = 300,000); max response, %; in the data active = max response mostly above about 13%, no sharp cut-off; inactive = mostly below about 14%; also: read at 38.3 µM for the half of the compounds with a filed dose
# A number is an active result; . = inactive; ? = inconclusive; / = not tested or not shown; [ ] = another dose, or the depositor's remark. Unless noted, calls follow the shape of the dose curve; as a rule, active = well fitted curve in the direction sought with a large enough effect; inconclusive = small, poorly fitted or top-dose-only effect, or another doubt; inactive = no such curve, though single readings can be large; an effect the other way counts as inactive or inconclusive.
SMILES,AMA1-RON2 inh,Shiga toxin inh,Pf growth 48h,SARS PLP yeast,Pf growth 96h,CHX counter
CC(C)CCNC(=O)CN(C(=O)CCC(=O)Nc1ccccn1)c1ccc2c(c1)OCCO2,.,56,.,.,.,22
Cc1ccccc1CN1CC2=C(CCN(Cc3ccccc3)C2=O)N2CCN=C12,.,/,/,/,/,/
O=C1CC(SC2=NCCS2)C(=O)N1c1cccc(Cl)c1Cl (stereo not drawn),.,.,.,.,.,.
CN1C(=O)/C(=C/c2ccc(-c3ccccc3[N+](=O)[O-])o2)SC1=Nc1ccc(Cl)c(C(=O)O)c1,.,.,.,.,?,.
C=CC[C@@H](CC(=O)OC(C)(C)C)C(=O)OC[C@H]1CCCN1C(=O)[C@@H](CC=C)CC(=O)N(CCO)Cc1ccccc1,.,/,/,.,/,/
Cc1ccc(Oc2ncc(CN3CCOCC3)s2)cc1,.,61.3,.,.,.,24.3
O=C(COC(=O)c1cc(S(=O)(=O)N2CCCCC2)ccc1N1CCOCC1)c1ccc(F)cc1,.,/,?,.,.,/
CC(=O)c1ccc(-c2cccc(-c3nc4ccccn4c3NC3CCCCC3)c2)cc1,.,/,12µM,.,?,/
Cc1ccc(S(=O)(=O)N2CCN(C(=O)Cn3nc(C)c([N+](=O)[O-])c3C)CC2)cc1,.,/,.,.,.,/
CC(C)CC1NC(=O)C(CCCN)NC(=O)C(C(C)C)NC(=O)C2CCCN2C(=O)C(Cc2ccccc2)NC(=O)C(CC(C)C)NC(=O)C(CCCN)NC(=O)C(C(C)C)NC(=O)C2CCCN2C(=O)C(Cc2ccccc2)NC1=O (stereo not drawn),/,/,.,/,2.39µM,/
COc1ccc(C(=O)N(C)[C@H]2C[C@H]3c4[nH]c5ccccc5c4CCN3C(=O)[C@H]2CO)cc1,.,/,/,/,/,/
O=C(Nc1cccc(C(F)(F)F)c1)c1csc([C@H]2C[C@H](O)[C@@H](CO)O2)n1,.,/,/,/,/,/
CC(=O)N1N=C(c2ccc(C)cc2)OC1c1cccnc1 (stereo not drawn),.,61.4,.,.,.,.
CCCSCCCNC(=O)c1ccc(NC(=O)C2=CSCCO2)cc1,.,67,.,.,?,.
O=C(Nc1nncs1)C1COc2ccccc2O1 (stereo not drawn),.,50,.,.,.,14
CCCCOc1ccc(C(=O)NN2C(=O)NC3(CCCCC3)C2=O)cc1OC,.,/,?,.,.,/
O=S(=O)(c1ccccc1)n1nc(-c2ccccc2)nc1NCc1ccco1,.,74.2,.,.,.,30.5
O=C(CSc1nc2c(c(=O)n1-c1ccc(Br)cc1)SCC2)Nc1nccs1,.,.,?,.,.,.
COc1ccc(S(=O)(=O)N(C)CC(=O)N2CCCCCC2)cc1OC,.,.,.,.,9.3µM,.
CCOc1ccc(CNC(=O)c2ccccc2NC(=O)C2=CSCCO2)cc1,.,.,?,.,.,.
Oc1ccccc1C=NC1=NN(c2cccc(C(F)(F)F)c2)CC1,.,.,.,.,2.1µM,.
CC(C)(C)c1ccc(-c2cnco2)cc1,.,.,.,.,.,.
CC(=O)Nc1ccc(NC(=O)CN(c2ccccc2Cl)S(C)(=O)=O)cc1,.,.,.,.,?,.
CC1C(=O)N2CCCc3cc(NC(=O)COc4ccc(Cl)cc4)cc1c32 (stereo not drawn),.,/,?,.,14.7µM,/
COc1ccc(NC(=S)N2CCCN(Cc3cc(C)ccc3C)C2)cc1,.,.,10µM,.,?,.
SMILES,AMA1-RON2 inh,Shiga toxin inh,Pf growth 48h,SARS PLP yeast,Pf growth 96h,CHX counter
CCNc1nc(Oc2ccccc2)nc(OC(C)C(=O)OCC)n1 (stereo not drawn),.,.,.,.,.,.
O=C(CSc1nc(O)c(C2CCCCC2)c(=O)[nH]1)NCC1CCCO1 (stereo not drawn),.,66.3,?,.,.,29.0
COCCn1c(Cc2ccccc2)nnc1SCC(=O)Nc1oc(C)c2c(C)n[nH]c(=O)c12,.,/,.,.,.,/
Cc1ccc(-n2c(-c3ccccc3)c[n+]3c2CCC3)cc1,.,.,1µM,.,0.74µM,.
CCN(CC)C(=O)CSc1nc2sc3c(c2c(=O)n1CCCOC)CCC3,.,/,?,.,.,.
CCN(CC)c1ccc(/C=N/O)cc1,.,.,.,.,.,17
O=C(C1CC1)N1CCN(c2nc3ccccc3s2)CC1,.,131.6,.,.,.[5.75 µM],32.7
O=C(Nc1ccc2c(c1)OCCO2)c1ccc(CN2CCOCC2)cc1,.,72.7,.,.,?,49.6
C/C(=N/NC(=O)C1CCCCC1)c1ccc([N+](=O)[O-])cc1,.,.,.,.,.,.
OCC(O)/C=N/Nc1nc(N2CCCCC2)nc(N2CCCCC2)n1 (stereo not drawn),.,.,?,.,.,.
CC(C)Cn1c(N)c(C(=O)CSc2nnc(-c3ccco3)n2C)c(=O)n(C)c1=O,.,/,5.22µM,.,1.31µM,/
CCc1ccc(NC(=O)CSc2nnc(Cc3cccn3C)n2-c2ccc(F)cc2)cc1,.,.,10µM,.,2.3µM,.
CCN(CC)CCN1C(=O)C(O)=C(C(=O)c2cccs2)C1c1ccc(C)o1 (stereo not drawn),.,27,.,.,?,22
O=C(CSc1nnc(Cc2cccs2)n1-c1ccc(Cl)cc1)NCc1ccc2c(c1)OCO2,.,.,0.93µM,.,7.4µM,.
Cc1ccc([C@@H]2CC(=O)[C@@H]3CN(S(=O)(=O)c4ccc(C)cc4)[C@H](c4ccccc4F)C[C@@H]3N2S(=O)(=O)c2ccc(C)cc2)cc1,.,/,/,/,/,/
CSCC(=O)N1CCC(n2nccc2NC(=O)c2ccc3c(c2)OCO3)CC1,.,62,.,.,?,36
Cc1ccccc1-c1nnc(-c2ccccc2C)o1,.,42,.,.,.,23
O=C(c1ccc(Cl)cc1)N1CCN(c2ncccn2)CC1,.,.,/,.,.,.
O=C(COC(=O)/C=C/c1ccccc1)NC1CCCC1,.,/,/,.,/,/
CCC(=O)Nc1ccc(S(=O)(=O)Nc2cccc(C)c2)cc1OC,.,.,.,.,?,.
COc1ccc(C2=Nn3c(C)nnc3SC2)cc1,.,.,.,.,.,.
CCCNC(=O)C1(CC2CC(c3ccccc3)=NO2)CCN(C(=O)C2(C)CC2)CC1 (stereo not drawn),.,/,/,/,/,/
COc1ccc(CCC(C(O)C(F)(F)F)S(=O)c2ccccc2)cc1 (stereo not drawn),.,.,?,.,2.1µM,.
CCCC(=O)NC(c1cccc([N+](=O)[O-])c1)c1ccc2cccnc2c1O (stereo not drawn),.,/,/,/,/,/
Cc1ccc(-c2cc3c(N=O)c4ccccc4c-3n[nH]2)cc1,.,.,.,.,.,.
Nc1ccccc1OCCOc1ccccc1N,.,.,/,.,.,20
N#Cc1c(NC(=S)NC(=O)C2CCCC2)sc2c1CCCCC2,.,27,.,.,.,23
O=C(Nc1nccs1)c1cc2c(s1)CCCCC2,.,.,/,.,.,.
CC1CCN(C(=O)c2cc3ccccc3cc2O)CC1,.,.,?,.,?,.

# Bioassay records as filed in PubChem.
